In the library only some 10% were active in any assay of this set; here they are far more common.
Luciferase inh: blocks purified firefly luciferase enzyme activity. purified P. pyralis luciferase, luminescence, biochemical. P08659. Potency, µM (doses to about 115 µM), hits mostly inhibitors. 2.5% of 76,000 active. AID 1347043; note: % is set by controls: 0 for no effect and ±100 for the full control effect; nearly all actives have a fitted effect of over 65% in size
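Purified 10nM P. pyralis luciferase with 10uM D-luciferin and 10uM ATP in 50mM Tris acetate pH 7.5, 10mM Mg acetate, 0.01% Tween-20, 0.05% BSA. qHTS titration; luminescence read by CCD imager.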
NIH3T3 tox: cytotoxic compounds in NIH 3T3 cells | AID 1345082 | NIH 3T3 viability, CellTiter-Glo ATP luminescence, 48-72 h | 4.3% of 94,000 active | Potency, µM (series often up to 96.7 µM), inactives show at the highest dose activity change, negative = cytotoxicity, hits mostly inhibitors; note: % is set by controls: 0 for no effect and ±100 for the full control effect; nearly all actives have a fitted effect of over 55% in size
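Cytotoxicity was measured by CellTiter-Glo ATP luminescence after 48 or 72 h compound exposure at 37 °C. Mouse NIH 3T3 fibroblasts were seeded at 400 cells/well and dosed by 23 nL pin transfer.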
HEK cytotox: HEK 293 cell cytotoxicity. HEK 293 viability, ATP luminescence (CellTiter-Glo), 48-72 h. Potency, µM (highest dose often 115 µM), for the others: at the highest dose activity change, negative = cytotoxicity, most hits filed as inhibitors. 6.6% of 94,000 active. AID 1345083; note: % is set by controls: 0 for no effect and ±100 for the full control effect; nearly all actives have a fitted effect of over 60% in size
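Read-out: CellTiter-Glo ATP luminescence. Cells: HEK 293, 250 cells/well. Exposure: 48 or 72 hr, 37 degree Celsius.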
GPT2 inhibitor: blocks human glutamate pyruvate transaminase 2; AID 1671188; Recombinant GPT2, coupled pyruvate oxidase/HRP Amplex Red fluorescence; 0.25% of 100,000 active; Q8TD30; Potency, µM (titrated, usually from 57.7 µM), for the others: top-dose activity change, negative = inhibition, most hits filed as inhibitors; note: % is set by controls: 0 for no effect and ±100 for the full control effect; nearly all actives have a fitted effect of over 60% in size
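Fluorescence of coupled pyruvate oxidase/HRP/Amplex Red system (50uM Amplex, 30 min, dark) reports pyruvate formed by GPT2. Enzyme reaction: 10ng/uL GPT2, 2mM L-alanine, 250uM a-KG, 30 min room temperature, pH 7.5; 50uM AOA control.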
hNpr1 antagonist: antagonists of human natriuretic peptide receptor Npr1; AID 1347048; HEK293 hNpr1 GloSensor cGMP, ANP-stimulated luminescence; 1.6% of 76,000 active; Potency, µM (top dose mostly 46.3 µM), for the others: top-dose activity change, negative = inhibition, actives largely listed as inhibitors; calls by dose curve; note: % is set by controls: 0 for no effect and ±100 for the full control effect; nearly all actives have a fitted effect of over 60% in size
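HEK293 cells stably expressing human Npr1 and cGMP GloSensor pGS-40F, loaded 2 h with 2% GloSensor reagent, given compound 30 min at room temperature. Luminescence read before and 20 min after 0.1 nM hNppA.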
Npr1 antag conf: hNpr1 antagonism, confirmation assay. shares compounds with hNpr1 antagonist. HEK293 hNpr1 cGMP GloSensor luminescence, ANP-stimulated. Potency, µM (series often up to 57.6 µM), without a hit: at the highest dose activity change, negative = inhibition, most hits filed as inhibitors. 76% of 1,400 active; calls by dose curve; note: nearly all actives have a fitted effect of over 70% in size
Npr2 selectivity: selectivity test of Npr1 antagonists against human Npr2 | shares compounds with hNpr1 antagonist | HEK293 hNpr2 GloSensor cGMP luminescence, CNP-stimulated | Potency, µM (highest dose often 57.6 µM), for the others: at the top dose activity change, negative = inhibition, most hits filed as inhibitors | 67% of 1,400 active | AID 1347046; calls by dose curve; note: nearly all actives have a fitted effect of over 70% in size
FLuc counter: FLuc enzyme inhibition, Npr1 counter-screen. shares compounds with hNpr1 antagonist. Potency, µM (titrated, usually from 57.6 µM), without a hit: at the top dose activity change, negative = inhibition, most hits filed as inhibitors. purified FLuc enzyme, luminescence, Km substrate. 0.7% of 1,400 active. AID 1347047; note: series mostly up to about 58 µM; 0% is about no effect
GloSensor ctrl: control cell line activity, Npr1 antagonist counter-screen; 69% of 1,400 active; Potency, µM (highest dose often 57.6 µM), for inactives: at the top dose activity change, negative = inhibition, most hits filed as inhibitors; AID 1347051; shares compounds with hNpr1 antagonist; HEK293 GloSensor cGMP, SNP-stimulated, luminescence; calls by dose curve; note: % is set by controls: 0 for no effect and ±100 for the full control effect; nearly all actives have a fitted effect of over 70% in size
Active calls of the source: *; i = inactive; u = inconclusive; x = no result shown; [ ] = another dose, or the depositor's remark. Unless noted, calls come from the whole dose curve; as a rule, active = well fitted curve in the direction sought with a large enough effect; inconclusive = small, poorly fitted or top-dose-only effect, or another doubt; inactive = no such curve, though single readings can be large; an effect the other way counts as inactive or inconclusive. Potency is the fitted concentration of half-maximal effect.

SMILES	Luciferase inh	NIH3T3 tox	HEK cytotox	GPT2 inhibitor	hNpr1 antagonist	Npr1 antag conf	Npr2 selectivity	FLuc counter	GloSensor ctrl
CC(=O)Nc1ccc(S(=O)(=O)N[C@H]2CO[C@H]3[C@@H]2OC[C@H]3OC(=O)Nc2cccc3ccccc23)cc1	i	u	-20%	-5%	-28%	-3%	-2%	-3%	-1%
CCN(Cc1noc(C2CCC2)n1)C(=O)C(C)Oc1ccc2ccccc2c1 (stereo unspecified)	i	-27%	35µM*	-8%	11µM*	19µM*	22µM*	-1%	14µM*
O=C(O)c1cccc(-c2cnc3ccccc3c2)c1	x	-14%[138 µM]	-12%[172 µM]	-5%[88.5 µM]	x	x	x	x	x
CN(Cc1nc(Cc2ccccc2Cl)no1)Cc1cccc2cnccc12	i	u	u	i	14µM*	11µM*	12µM*	0%	11µM*
Cc1nc(N2CCC(C(=O)NCc3cccc(Cl)c3)CC2)cc(C(F)(F)F)n1	i	u	u	-11%	10µM*	19µM*	19µM*	7%	17µM*
Cc1ccc(N2CCN(C(=O)c3noc(-c4ccc(F)cc4)n3)CC2)cc1	u	1%	2%	i	-21%	x	x	x	x
CN(C)C(=O)N1CCCC(C(=O)N2CCCC2c2nc3ccncc3[nH]2)C1 (stereo unspecified)	x	-21%	0%	5%	x	x	x	x	x
Cc1ccc(C2Cn3cnc(C(=O)N4CCC(C(=O)NCc5ccccc5F)CC4)c3CO2)cc1 (stereo unspecified)	u	-3%	-13%	0%	-13%	x	x	x	x
COc1ccc(NC(=O)O[C@@H]2CO[C@H]3[C@@H]2OC[C@@H]3Nc2nccc(-c3cccc(C#N)c3)n2)cc1	i	-14%	-26%	0%	-1%	x	x	x	x
COc1ccc(C(=O)N2CCC(n3cc(-c4nc(-c5ccccc5)no4)nn3)C2)cc1OC (stereo unspecified)	u	-25%	u	i	u	x	x	x	x
Cc1ccccc1-c1cnc2[nH]cc(CC(=O)NCc3ccco3)c2c1	i	u	71µM*	-5%[88.5 µM]	32µM*	35µM*	31µM*	1%[86.2 µM]	25µM*
COc1cc(OC)c(NC(=O)Cn2c(N(C)Cc3ccccc3)nc(C)cc2=O)cc1Cl	i	u	22µM*	i	10µM*	22µM*	22µM*	-2%	19µM*
COc1ccc(-c2noc(CC3CCN(C(=O)C4(c5ccc(OC)cc5)CC4)CC3)n2)cc1	i	u	u	i	1.4µM*	2.7µM*	3.4µM*	4%	3.1µM*
COc1cccc(N2C(=O)OCC23CCN(Cc2c[nH]c4ccccc24)C3)c1 (stereo unspecified)	i	-4%[138 µM]	u	-3%[88.5 µM]	3%[70.6 µM]	x	x	x	x
O=C(Nc1cc(F)cc(F)c1)N1CCC(CCNC(=O)C2(c3ccccc3)CC2)CC1	i	32µM*	50µM*	-18%	-26%	-19%	-10%	5%	5%
Cc1nn2c(c1-c1ccccc1C(C)C)N(Cc1cccc(C(=O)O)c1)CCC2	i	45µM*	56µM*	0%[88.5 µM]	u	u	-22%[86.2 µM]	-2%[86.2 µM]	-23%[86.2 µM]

Screening results deposited in PubChem BioAssay by National Center for Advancing Translational Sciences (NCATS).
